Structures are written as SMILES. Hit rate of the full screen: of about 2,400 compounds, about 180 (7.5%) were called active.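 Rule for the calls: active = readout below zero, meaning a drop past 3 SD under the dofetilide-free negative control mean; inactive = the rest.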 Only a selection was taken, and actives are over-represented in it overall.

In the test the target is Potassium voltage-gated channel subfamily KQT member 2 (Rattus norvegicus) (UniProt O88943). As to the kind of experiment: KCNQ2 blockade in CHO cells – cell-based, FluxOR thallium flux, counter-screen for hERG block protector project, confirmation (AID 1946). As to conditions: FluxOR thallium flux fluorescence, at 10 µM, active compounds read low.
Chain of Potassium voltage-gated channel subfamily KQT member 2 (Rattus norvegicus) (O88943 whole entry, looked up): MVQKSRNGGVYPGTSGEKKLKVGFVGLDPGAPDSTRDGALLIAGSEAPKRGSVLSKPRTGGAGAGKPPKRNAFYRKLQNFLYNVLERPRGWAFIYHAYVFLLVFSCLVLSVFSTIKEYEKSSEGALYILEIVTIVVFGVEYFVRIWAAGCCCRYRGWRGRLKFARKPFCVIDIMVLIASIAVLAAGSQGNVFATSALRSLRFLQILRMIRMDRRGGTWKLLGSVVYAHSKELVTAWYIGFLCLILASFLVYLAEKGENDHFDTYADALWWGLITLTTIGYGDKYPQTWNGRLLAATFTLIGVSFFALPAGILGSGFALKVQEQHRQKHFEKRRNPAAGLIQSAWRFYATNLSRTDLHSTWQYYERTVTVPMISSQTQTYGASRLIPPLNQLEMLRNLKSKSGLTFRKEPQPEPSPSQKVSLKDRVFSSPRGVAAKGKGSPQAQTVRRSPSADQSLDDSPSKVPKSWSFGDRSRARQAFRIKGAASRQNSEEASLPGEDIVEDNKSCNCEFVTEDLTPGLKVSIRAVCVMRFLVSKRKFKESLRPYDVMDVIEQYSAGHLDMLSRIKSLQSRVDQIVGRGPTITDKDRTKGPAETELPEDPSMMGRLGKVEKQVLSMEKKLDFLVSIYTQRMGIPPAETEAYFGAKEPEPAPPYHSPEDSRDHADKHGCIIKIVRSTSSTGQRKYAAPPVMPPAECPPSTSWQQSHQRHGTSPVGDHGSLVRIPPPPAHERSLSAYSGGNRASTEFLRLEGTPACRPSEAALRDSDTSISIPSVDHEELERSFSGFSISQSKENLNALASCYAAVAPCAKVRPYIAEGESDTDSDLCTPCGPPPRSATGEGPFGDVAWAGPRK
In the case of `O=c1[nH]c(O)c(/C=C2/C=CC(c3cc(Cl)ccc3Cl)=N2)c(=O)[nH]1`, the activity change vs negative control was -2.7% (active).
For the molecule `C=CCn1c(O)c(/C=C2/C=c3ccccc3=N2)c(=O)[nH]c1=S`, the activity change vs negative control was 3.2% (inactive).
Turning to `O=C(O)c1c[nH]c2ccc(S(=O)(=O)N(CCCl)CCCl)cc12`, the activity change vs negative control was 14% [zero marks the 3-SD hit cutoff] (inactive).
As for `C1CCC2S[C@H]3CCCCC3NC2C1` (stereo not given in full), the activity change vs negative control is 6.1% [zero marks the 3-SD hit cutoff] (inactive).
In the case of `CCCCn1c(O)c(C(CC)=Nc2ccc(OCC)cc2)c(=O)[nH]c1=O` it was 3.2% (inactive).
The same measure for `CN1C(=O)/C(=C\c2ccc(Br)s2)C(=O)NC1=S`: 6.5% (inactive).
On to `CCOC(=O)Cn1cc([N+](=O)[O-])nc1[N+](=O)[O-]`, for which the activity change vs negative control was 14.6% [zero marks the 3-SD hit cutoff] (inactive).
With `N#CC1=C(N)Oc2c(c(=O)oc3ccccc23)C1c1cccnc1` (stereo not given), the activity change vs negative control was 7.9% [zero marks the 3-SD hit cutoff] (inactive).
In the case of `NCCc1ccc(S(N)(=O)=O)cc1` it was -1.5% [zero marks the 3-SD hit cutoff] (active).
In the case of `O=c1[nH]c(=S)[nH]c(O)c1/C=C1/C=c2ccccc2=N1`, the activity change vs negative control is -4.3% (active).
Turning to `O=C1NC(=O)N(c2ccccc2)C(=O)/C1=C/c1ccc(Sc2ccccc2)o1`, the activity change vs negative control was -2.5% (active).
The same measure for `O=C(Cn1ncc2c3ccccc3n(Cc3ccccc3F)c2c1=O)N1CCC2(CC1)OCCO2`: 64.8% (inactive).
On to `O=c1[nH]c(=S)[nH]c(O)c1N=Nc1ccc(S(=O)(=O)N2CCc3ccccc32)cc1`, for which the activity change vs negative control was 7.8% (inactive).
Take `CCCc1[nH]nc2c1C1(C(=O)N(Cc3ccccc3)c3ccccc31)C(C(=O)OC)=C(N)O2` (stereo not given): the activity change vs negative control was 3.3% [zero marks the 3-SD hit cutoff] (inactive).
As for `CN1C(=O)/C(=C/c2ccc(Cl)s2)C(=O)NC1=S`, the activity change vs negative control is 9.5% (inactive).
For the molecule `Cc1ccccc1N1C(=O)/C(=C/c2ccco2)C(=O)NC1=S`, the activity change vs negative control is 15% (inactive).
The same measure for `Cc1nc2ccccc2c(=O)n1-c1cc([N+](=O)[O-])cc([N+](=O)[O-])c1`: -5.3% (active); for `CC(=NCc1ccco1)c1c(O)n(-c2ccc(C)cc2)c(=O)[nH]c1=O`: 18.6% (inactive); for `Oc1cccc2cccnc12`: 24.3% [zero marks the 3-SD hit cutoff] (inactive).
`O=C1CC(=O)N(c2cccc(C(F)(F)F)c2)C(=O)N1`: the activity change vs negative control was 10.7% [zero marks the 3-SD hit cutoff] (inactive).
In the case of `O=C1NC(=S)N(c2ccc(F)cc2)C(=O)/C1=C/c1ccco1`, the activity change vs negative control was 22.1% (inactive).
Take `Cc1ccc(S(=O)(=O)NC(Cc2cnc[nH]2)C(=O)O)cc1` (stereo not given): the activity change vs negative control is 7.9% [zero marks the 3-SD hit cutoff] (inactive).
For the molecule `O=C(O)CCC(=O)NCCC1=c2ccccc2=N/C1=C\c1c(O)n(Cc2ccc(F)cc2)c(=S)[nH]c1=O`, the activity change vs negative control was -3.3% (active).
In the case of `COc1ccc2c(c1)/C(=C/c1cnc[nH]1)C(=O)N2` it was 28% [zero marks the 3-SD hit cutoff] (inactive); in that of `Cc1ccc(-n2c(O)c(/C=N/Nc3ccccc3)c(=O)[nH]c2=O)cc1C`, 18.8% (inactive).
The same measure for `O=c1c2cc(Br)ccc2[nH]c(=S)n1-c1ccccc1`: 9.1% [zero marks the 3-SD hit cutoff] (inactive).
As for `CCOC(=O)c1c(NS(=O)(=O)c2ccccc2)n(CCCOC)c2nc3ccccc3nc12`, the activity change vs negative control is 1.7% [zero marks the 3-SD hit cutoff] (inactive).
The same measure for `O=C1NC(=O)C(=Cc2ccc(-c3ccc(Cl)cc3)o2)C(=O)N1`: 11% (inactive).
Regarding `COc1ccccc1N1CCN(Cc2ccc(F)cc2)CC1`, the activity change vs negative control was 8.2% (inactive).
On to `COc1ccc2c3c1OC1C(O)C=CC4C(C2)[N+](C)(C)CCC341` (stereo not given), for which the activity change vs negative control is 11.5% (inactive).
